In ChEMBL document CHEMBL3988442, “University of Dundee, Small-Polar-MMV Screening Library” (2021):
Out of some 48,000 compounds screened, about 13,000 (27%) showed an effect of 50% or more. This is one part of the list.

System: Wolbachia pipientis
Assay: Anti-Wolbachia Cell-Based Screen
Assay type: functional
Set-up: scale not given: in the data most compounds retested in dose-response had high values
Settings: 5 µM

Row | SMILES | Percent Effect [%]
1 | CCC(C)NC(=O)Cn1c(Nc2cc(C)cc(C)c2)nc(C)cc1=O (configuration not stated) | 130.9
2 | Cc1cccnc1NCCNC(=O)C1CCN(C(=O)N(C)C)CC1 | -7.872
3 | NCc1cn(-c2ccccc2C(=O)NCc2cccc(Cl)c2)cn1 | -5.254
4 | CN(Cc1cnn(C)c1)C(=O)NC1CCN(c2ncccn2)CC1 | -3.223
5 | CC1CCN(S(=O)(=O)NC(C)Cc2ccco2)CC1 (configuration not stated) | 1.293
6 | Cc1nnc(SC2CCN(c3sccc3C#N)C2=O)s1 (configuration not stated) | 109.2
7 | Cc1cc(CC(C)Nc2nc(-c3cccnc3)nc3c2CNC3)[nH]n1 (configuration not stated) | -2.115
8 | CCc1ncc(C(=O)N2CCC(O)(CN3CCOCC3)C(C)(C)C2)cn1 (configuration not stated) | 21.42
9 | CC(CNC(=O)c1cccnc1Oc1cccnc1)N(C)C (configuration not stated) | -15.37
10 | Cc1cc(C)n(CC(=O)NC(Cc2ccsc2)c2ccccn2)c(=O)n1.Cl (configuration not stated) | -15.12
11 | CCC(NC(=O)NCc1cc(Cl)ccc1OC)c1noc(C)n1 (configuration not stated) | -1.249
12 | COCCN1CCC2(CCC(=O)N2Cc2csc(C)n2)CC1.O=C(O)C(F)(F)F.O=C(O)C(F)(F)F | 99.3
13 | CNc1ncc(CN(C)Cc2cc(O)c3cc(F)ccc3n2)cn1 | -2.585
14 | Cn1nccc1-c1cnc2n1CCC21CCN(C(=O)C2(C)CC2)CC1 | 98.02
15 | CCCNC(=O)c1cnc2n1CCCC2 | -8.644
16 | CCN(CC1CCOC1)C(=O)c1ccc(COc2ccccc2C#N)o1 (configuration not stated) | 0.9785
17 | CC(C)[C@@H]1CN(C(=O)CN(C)Cc2ccccc2)C[C@H]1C(=O)O | -19.29
18 | CCc1ncncc1C(=O)N1CCN(Cc2c(C)noc2C)CC1 | -0.7919
19 | Cc1cnn(C2CCCN(C(=O)CCNS(C)(=O)=O)C2)c1 (configuration not stated) | 109.1
20 | OCC1CCCN1c1cc(N2CCc3ccccc3C2)ncn1 (configuration not stated) | -8.701
21 | COc1ccc(C(=O)N2C[C@@H](C)[C@@](C)(O)C2)cc1N1CCOCC1 | -1.788
22 | CC(=O)Nc1nc(C(=O)N2CCCC2c2noc(C)n2)cs1 (configuration not stated) | 1.192
23 | OCCCN1CCCC1c1ccc(Br)cc1 (configuration not stated) | -3.155

Row | SMILES | Percent Effect [%]
24 | CC(=O)N(Cc1ncc(C)o1)C1CCN(Cc2ccon2)C1 (configuration not stated) | 139.3
25 | CCc1nccc(CN2CCCC(CNC(=O)c3ccccn3)C2)n1 (configuration not stated) | -4.435
26 | Cc1noc(C2CCC3(CCN(C(=O)c4sccc4C)CC3)O2)n1 (configuration not stated) | 105.9
27 | CN(C)C(=O)Cn1ccc2cc(NC(=O)N3CCSCC3)ccc21 | -2.006
28 | Cc1oc(C(=O)O)cc1S(=O)(=O)Nc1cccc(-n2nccc2C)c1 | -0.5451
29 | Cc1cc(C)c2nc(C)cc(C(=O)NC(C)c3nnn[nH]3)c2c1 (configuration not stated) | 1.105
30 | CNc1cncc(C2CCCN2C(=O)CCn2ccnc2)n1 (configuration not stated) | 78.35
31 | COc1ccc(CN(C)[C@@H]2CN(S(=O)(=O)C(C)C)C[C@H]2O)cc1 | 105.6
32 | CCc1ncnc(N2CCOCC2C(N)=O)c1F (configuration not stated) | 114.1
33 | CCCN1CCN(Cc2cccc(OCC(N)=O)c2)[C@H]2CS(=O)(=O)C[C@H]21 | -4.749
34 | Cc1ccc(-n2nnc(C(=O)NCCS(N)(=O)=O)c2C2CC2)cc1 | 2.856
35 | CN(C)CCNC(=O)c1sc2ccccc2c1C1CCC(CN)CC1.Cl (configuration not stated) | 88.67
36 | Cc1ccc(NC2CCN(C(=O)Cc3ccc(C)s3)CC2)nn1 | 88.11
37 | CNC(=O)[C@@H]1C[C@H](N)CN1S(=O)(=O)c1cc(Cl)cc(Cl)c1O | -28.57
38 | O=C1NCC[C@]12CN(Cc1ccsc1)C[C@H]2c1ccccc1 | 6.958
39 | Cc1nc(N2CCCCC2)ncc1C(=O)N1CC(C)(C)[C@@](C)(O)C1 | 13.78
40 | CN1CCN(C(=O)c2ccccc2)CC(Cc2cc(N(C)C)ncn2)C1 (configuration not stated) | 80.45
41 | CN(CC1Cc2ccccc2CN1C)c1nc(N)nc2c1CCNCC2 (configuration not stated) | -3.797
42 | O=C1NCCN(Cc2cccnc2)C1CC(=O)N1CCc2n[nH]cc2C1 (configuration not stated) | -19.58
43 | CC(C)CCC1=NC2(CCN(C(=O)N3CCN(C)CC3)CC2)C(=O)N1 | 15.84
44 | CCOc1ccc(C(=O)N2Cc3cnc(CC(C)C)nc3C2)o1 | -22.23
45 | CCN(CC1CCCO1)C(=O)NCCNC(=O)c1ccccc1F (configuration not stated) | 93.7
46 | CCOc1c(OC)cc(/C=C/c2ncc(C(=O)NC)s2)cc1OC | -0.7468

Row | SMILES | Percent Effect [%]
47 | COc1ccc(-c2nccn2CCN2CCCCC2)c(OC)c1OC | -1.363
48 | CCc1cnc(CN2CCC(N(C)Cc3noc(C)n3)C2)o1 (configuration not stated) | 97.22
49 | CCOC(=O)c1ccc(CNC(=O)c2ccc(C)nc2)o1 | 18.5
50 | CCN(Cc1ccc(OC)c(F)c1)C(=O)c1ccc(C)[nH]c1=O | -15.23
51 | CC(C)Cc1noc(-c2ccc(NCc3noc(C(C)C)n3)nc2)n1 | 13.03
52 | COCCN(Cc1nccs1)C(=O)c1cc(-c2ccc(C)o2)n[nH]1 | -13.35
53 | COc1cc(C(=O)NCC2CCCN(Cc3ccco3)C2)ccn1 (configuration not stated) | 2.476
54 | O=C(NCc1ccccc1CO)Nc1ccc2c(c1)CCO2 | 11.78
55 | Cc1cc(N2CCCN(C(=O)Cc3cc(F)cc(F)c3)CC2)ccn1 | -40.46
56 | Cc1cnn(CC2CN(Cc3nc(-c4ccoc4)no3)CCO2)c1 (configuration not stated) | -0.2172
57 | Cc1cn2c(n1)CCC(NC(=O)CCC(F)(F)F)C2 (configuration not stated) | 10.47
58 | O=C(Cc1ccc2c(c1)OCCO2)NCCc1nnc2n1CCC2 | -0.3257
59 | C=C(C)CN1CCCC1c1nc(Cc2ccc(F)cc2)no1 (configuration not stated) | 3.064
60 | Cc1nnc2n1CCN(CC(=O)NC(C)c1ccc3ccccc3c1)C2 (configuration not stated) | -2.487
61 | CC(NCCCn1ccnc1)c1ccc(N2CCOC2=O)cc1 (configuration not stated) | -1.07
62 | Cc1cc(C2CN(CC(=O)NCc3ccco3)CCO2)ccc1F (configuration not stated) | -9.058
63 | COC1CCCN(C(=O)c2sc(CC(C)C)nc2C)C1 (configuration not stated) | -1.564
64 | Cc1cc(C)n(C2CN(CC(O)COc3ccc(F)cc3)C2)n1 (configuration not stated) | 3.815
65 | COC(=O)Cn1c(=O)nc2n1C(=O)N(c1ccccc1)C2 | -2.891
66 | N#Cc1ccc(CNCC(C(=O)N2CCOCC2)c2ccccc2)cc1 (configuration not stated) | -11.01
67 | CCS(=O)(=O)N1Cc2nccn2CC(Cn2cncn2)C1 (configuration not stated) | 101.6
